Only some compounds are listed: those with a hit (about 2.5% of all), similar ones and a draw of the others.
Akt phos inh – Akt phosphorylation inhibition; Neuro2A IGF-stimulated pAkt S473 HTRF, 20 min; hits give low values; activity change, % for hits at 50 µM; 360,000 compounds, 0.32% hits; AID 651550; in the data active means activity change below about -80%; inconclusive means mostly about -51% to -80%
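Single-point screen (50 µM final compound) in Neuro2A cells stimulated 20 min with 6 nM IGF at 37 deg C. After lysis, Ser473-phosphorylated Akt read by HTRF (ex 330 nm, em 615/665 nm) as the 665/615 ratio.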
CCT modulator – cytosolic chaperonin activity modulation | purified chaperonin ATPase assay, HTRF ADP detection, 30 min | activity change, % (no concentration beside the values), hits read low | 360,000 compounds, 0.3% hits | AID 651819; in the data active means activity change below about -30%
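First, chaperonin was dispensed at 40 nM or 20 nM final depending on batch activity. Next, compounds were pinned at 76 uM and ATP added at 10 uM. After 30 min at 37 °C, ADP detection reagents ran 30 min at ambient temperature.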
TDP-43 yeast inh – TDP-43 toxicity inhibition in yeast; TDP-43 expressing yeast growth rescue, BacTiter-Glo, 24 h; Potency, µM (titrated, usually from 46.1 µM), usual class: activators; 410,000 compounds, 1.8% hits; AID 652104; further: nearly all actives have a fitted effect of over 50% in size
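Readout is BacTiter-Glo luminescence of cell growth, so inhibitors register as activators. TDP-43-expressing yeast at OD600=0.02 in galactose medium, after raffinose pregrowth to mid-log, were incubated with compound for 24 hr at 30 deg C.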
Anesthetic bind – candidate novel general anesthetic via apoferritin binding; apoferritin/1-aminoanthracene competitive binding, fluorescence; Potency, µM (titrated, usually from 77.5 µM), most hits filed as inhibitors; 350,000 compounds, 0.074% hits; AID 485281; further: nearly all actives have a fitted effect of over 20% in size
Target sequence (P02791 2-175 limits assumed): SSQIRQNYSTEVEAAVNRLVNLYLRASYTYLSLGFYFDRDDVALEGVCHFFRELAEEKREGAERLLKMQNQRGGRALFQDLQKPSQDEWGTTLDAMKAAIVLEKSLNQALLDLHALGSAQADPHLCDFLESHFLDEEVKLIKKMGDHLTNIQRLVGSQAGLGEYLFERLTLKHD
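Horse-spleen apoferritin (10 uM) in 50% saturated 1-aminoanthracene in PBS was incubated 10 min at room temperature with compound. Fluorescence (ex 380, em 535 nm) was normalized to free and bound 1-AMA, with concentration-response fitted by a four-parameter Hill equation.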
aSyn rescue – rescues yeast growth from alpha-synuclein toxicity; AID 652106; Potency, µM (titrated, usually from 46.1 µM), hits mostly activators; 370,000 compounds, 0.14% hits; Yeast expressing alpha-synuclein, growth rescue, BacTiter-Glo, 24 h; further: nearly all actives have a fitted effect of over 65% in size
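Screening used galactose-induced yeast with toxic alpha-synuclein levels, exposed to compound for 24 hr at 30 deg C. Cell growth, read with BacTiter-Glo luminescence, gave the measured signal.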
Mito fusion act – blocks mitochondrial division or promotes mitochondrial fusion; AID 485298; 320,000 compounds, 0.23% hits; S. cerevisiae fusion-defective mutant growth rescue, CellTiterGlo 48 h; Potency, µM (titrated, usually from 46.1 µM), usual class: activators; further: nearly all actives have a fitted effect of over 45% in size
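Temperature-sensitive fusion-defective S. cerevisiae (e.g. fzo1-1, mgm1-5) were grown with compound in YPEG medium (3% ethanol, 3% glycerol) for 48 hours at 37C. Growth rescue was measured as viability by CellTiterGlo luminescence after 10 minutes at ambient.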
Numbers stand for hits; - = inactive; ? = inconclusive; . = no result shown; [ ] = dose if it differs, or a comment. Unless noted, the call rests on the fitted dose curve; in most records, active means well fitted curve in the direction sought with a large enough effect; inconclusive means small, poorly fitted or top-dose-only effect, or another doubt; inactive means no such curve, though single readings can be large; an effect the other way counts as inactive or inconclusive.

SMILES	Akt phos inh	CCT modulator	TDP-43 yeast inh	Anesthetic bind	aSyn rescue	Mito fusion act
O=C(C1COc2ccccc2O1)N1CCN(c2nc3ccc(F)cc3s2)CC1 (stereo not drawn)	.	.	20µM	-	.	.
Cc1cc(C)n(Cc2ccc(C(=O)NN)o2)n1	-	-50	-	-	-	-
O=[N+]([O-])c1ccc(-c2nc(NCc3ccccc3)c3ccccc3n2)cc1	-	-	-	-	-	-
COc1ccc(-c2cn3cccnc3n2)cc1NC(=O)COc1ccccc1	.	.	-	-	.	.
COc1cc2[nH]c(C(=O)N3CCc4ccccc4C3)cc2c(OC)c1OC	-	-	22µM	-	-	-
Cn1nc([N+](=O)[O-])nc1N1CCOCC1	-	-44	-[0.397 µM]	-	-	-
Cn1c(=S)[nH]c2scc(-c3cccs3)c2c1=O	-	-36.5	?	-	-	-
NC(=S)NN=C1CCCCCCCCCC1	-	-	14µM	.	-	.
CCOC(=O)c1nnc(-c2ccccc2)nc1Sc1c(Cl)cccc1Cl	-	-	-	?	-	-
COc1cccc(CNc2ccc([N+](=O)[O-])cc2C)c1	-	-	16µM	?	-	-
CC(=O)c1ccccc1OC(=O)c1ccc(-c2ccccc2)cc1	-	-	25µM	.	-	.
CN(c1ccccc1C(=O)Nc1cccc([N+](=O)[O-])c1)S(C)(=O)=O	-	-	-	-	-	-
COc1cccc2c(C)cc3nnc(SCC(=O)Nc4ccc(C)cc4)n3c12	.	.	-	-	.	.
Cn1nnc2c(NCc3ccco3)ncnc21	.	.	.	.	-	.
COc1cc2nc(C3CCC3)nc(N3CCN(c4ccccn4)CC3)c2cc1OC	-	-	-	-	-	.
O=C(Nc1nc(-c2cccs2)c(C(=O)C(F)(F)F)s1)c1ccccc1	-	-	-	-	-	?
CC(=O)c1ccc(-c2c(CCO)sc3ccccc23)cc1	-	-	13µM	.	-	.
COc1cccc(-c2nc3c(C#N)c[nH]n3c2NC2CCCCC2)c1	.	.	-[9.22 µM]	-	.	.
Cn1cc(S(=O)(=O)N2CCCCCC2)cc1C(=O)N1CCN(c2cccc(Cl)c2)CC1	.	.	-	-	.	.
COC(=O)Oc1c(Br)c(=O)oc2ccccc12	-	-	3.5µM	.	-	.
COc1ccc(-c2oc3ccccc3c2C(=O)Oc2ccccc2)cc1	-	-	3.55µM	-	-	-
Cc1c(C(=O)NCc2cccc(Cl)c2)sc2ncnc(N(C)C3CCCCC3)c12	.	.	-[9.22 µM]	-	.	.
COc1ccc(C(Nc2ccccn2)c2c(NC(=O)c3ccco3)sc(C)c2C)cc1 (stereo not drawn)	-	-	-	-	-	12.6µM
Cc1csc(NCC(=O)c2c(C)[nH]c3ccccc23)n1	.	.	.	.	-	.
Cc1ccccc1Nc1n[nH]c(C)c1[N+](=O)[O-]	-	-	-	-	-	-
SMILES	Akt phos inh	CCT modulator	TDP-43 yeast inh	Anesthetic bind	aSyn rescue	Mito fusion act
COc1cccc(CN(C)C(=S)Nc2cccc(C)c2)c1	-	-	11µM	-	-	-
CCOC(=O)c1ccc(CN(Cc2ccc(F)cc2)S(=O)(=O)c2ccc(F)cc2)cc1	.	.	-	-	.	.
COc1ccc(C(=O)NNC(=S)NC(=O)/C=C/c2cccs2)cc1	-	-	?	-	7.1µM	-
CCc1cccc(NC(=O)c2nc(-c3ccncc3)no2)c1	.	.	?	-	.	.
CCOc1ccc(C(=O)NCCc2csc(-c3cccnc3)n2)cc1	.	.	?	?	-	.
Cc1c(C(=O)OC(C)C(=O)N(C)Cc2ccccc2)oc2ccccc12 (stereo not drawn)	-	-	35µM	.	-	.
O=C(COC(=O)CCc1ccccc1)Nc1cc([N+](=O)[O-])ccc1F	-	-	-	-	-	-
O=C(CCl)N=c1sccn1Cc1ccc(Cl)cc1Cl	-	-	-[9.22 µM]	?	-	-
CCCCN1CCC[C@H]1CNC(=O)c1cc(C#N)c2ccccc2c1OC	.	.	.	-	.	.
COc1ccc([C@@H]2CC=C(C(=O)O)[C@H](c3ccc(F)cc3)N2S(=O)(=O)c2ccc(Cl)cc2)cc1	-	-	14µM	.	-	-
CC1(C)CC(=O)C(CS(=O)(=O)c2ccccc2)=C(O)C1	-	-	-	31.6µM	-	-
O=C(c1ccc2c(c1)OCCO2)N1CCN(c2nc(-c3cccs3)nc3ccccc23)CC1	.	.	.	.	-	.
O=C(NCCO)c1ccc(-c2nnc(Nc3ccc(OC(F)(F)Cl)cc3)c3ccccc23)cc1	.	.	-	-	.	.
CN1CC(c2ccccc2Cl)C2(COc3ccccc3C2=O)C12C(=O)Nc1ccccc12 (stereo not drawn)	-	-	?	?	-	-
CCC(C)NC(=O)CSc1nc2cc3c(cc2c(=O)n1Cc1ccco1)OCO3 (stereo not drawn)	-	-	-	-	-	-
COc1ccc([N+](=O)[O-])cc1NC(=O)C1(c2ccc(OC)c(OC)c2)CCOCC1	-	-93.5	-[9.22 µM]	-	-	-
O=C1CN(S(=O)(=O)c2ccc([N+](=O)[O-])cc2)CC(=O)N1	-	-51.8	-	-	-	-
O=C(Cc1csc2ccccc12)NCc1ccccc1F	.	.	-	-	.	.
Cc1ncc(N=Nc2ccc(F)cc2)c(-c2ccc(Cl)cc2)n1	-118%	-	-	-	-	-
CC1(C)Cc2cccc(OCC(=O)N3CCN(S(=O)(=O)c4ccc(F)cc4)CC3)c2O1	-	-	-	-	-	-
COc1cc(C(O)c2nc(-c3ccc(F)cc3OC)cs2)ccc1F (stereo not drawn)	.	-	25µM	.	?	.
O=C(C[n+]1cccc(Br)c1)c1ccccc1	-	-	-	-	-	-
O=[N+]([O-])c1ccc(/C=N/Nc2nc(N3CCCCC3)nc(N3CCCCC3)n2)cc1	-	-	-	-	-	-
O=c1c2c(-c3ccc(Cl)cc3)csc2nc2n1CCC2	-	-	14µM	-	-	-
CCCCCCSc1nsc(NC(=O)CC(C)C)n1	-	-	-[0.397 µM]	?	-	?
SMILES	Akt phos inh	CCT modulator	TDP-43 yeast inh	Anesthetic bind	aSyn rescue	Mito fusion act
COc1cccc(C(=O)NNC(=O)C(=O)Nc2cccc(Cl)c2C)c1	-	-	-	-	-	-
CCC(=O)NNC(=S)NC(=O)c1ccc(C)cc1	-	-	20µM	-	?	-
CCOC(=O)C1=C(C)NC(C)=C(C(=O)OC)[C@@H]1c1cccc([N+](=O)[O-])c1	.	.	.	-	.	.
CCN1CCN(c2cc(C)c3cc(NC(=O)/C=C/c4cccc(Cl)c4)ccc3n2)CC1	.	.	-	-	.	.
O=C(CN1C(=O)CCC1=O)Nc1ccc(Br)cc1	-103%	-	-	-	-	-
CCN(C[C@H]1N[C@@](C)(C(=O)OC)[C@H]2C(=O)N(Cc3ccccc3)C(=O)[C@@H]12)C(=O)c1ccc(F)cc1	-	-33.6	-	.	-	.
O=C(O)c1cc(N2C(=O)CCC2=O)ccc1NCc1cccnc1	-	-	-	-	-	-
CC[C@H](C)[C@H](NC(=O)[C@H](Cc1ccccc1)NC(=O)[C@H](CC(C)C)NC(=O)[C@H](CCSC)NC(=O)[C@H](CCC(=O)O)NC(=O)[C@H](CCC(=O)O)NC(=O)[C@H](CC(=O)O)NC(=O)[C@H](CO)NC(=O)[C@@H]1CCCN1C(=O)[C@H](CCCCN)NC(=O)[C@@H](N)[C@@H](C)O)C(=O)N[C@@H](Cc1ccc(O)cc1)C(=O)NCC(=O)N[C@@H](Cc1cnc[nH]1)C(=O)N[C@@H](Cc1ccc(O)cc1)C(=O)N[C@@H](CCCCN)C(=O)N[C@@H](CCC(N)=O)C(=O)N[C@@H](C)C(=O)N[C@H](C(=O)N[C@H](C(=O)NCC(=O)N[C@@H](CC(=O)O)C(=O)N[C@H](C(=O)N[C@@H](CC(N)=O)C(=O)N[C@H](C(=O)N[C@@H](CCC(=O)O)C(=O)N[C@@H](CCCNC(=N)N)C(=O)N1CCC[C@H]1C(=O)NCC(=O)N[C@@H](CCSC)C(=O)N[C@@H](CC(C)C)C(=O)N[C@@H](CC(=O)O)C(=O)N[C@@H](Cc1ccccc1)C(=O)N[C@H](C(=O)O)[C@@H](C)O)[C@@H](C)O)[C@@H](C)CC)C(C)C)[C@@H](C)O	.	.	.	-	.	.
Cc1ccc(C)c(N2CCN(C(=O)c3ccc4nsnc4c3)CC2)c1	-	-	11µM	-	-	-
Fc1ccc(C(NCCc2ccc(Cl)cc2)c2nnc(-c3ccccc3Cl)o2)cc1 (stereo not drawn)	.	.	31.6µM	-	.	.
Oc1ccc(/C=N/Nc2nccnc2Cl)c(O)c1	-	-	-	-	11.2µM	-

Screening data: PubChem BioAssay, National Center for Advancing Translational Sciences (NCATS)
